Test results published in PubChem BioAssay (Tox21).
Results filed as inconclusive are left out. Calls of active or inactive are those of the source. Unless noted, calls follow the shape of the dose curve; as a rule, active = well fitted curve in the direction sought with a large enough effect in the repeat runs; inconclusive = weak or mixed curves; inactive = no such curve, though single readings can be large; an effect the other way counts as inactive or inconclusive.

How the values were obtained:
[1] = A CellTox Green Cytotoxicity Assay to monitor cytotoxicity in HepG2 cells - 0 hour (AID 1224882); also: nearly all actives have a fitted effect of over 35% in size; also: potency is read from the fitted curve at half-maximal effect
Summary of the method: (§1)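 Read-out is fluorescence of a cyanine dye excluded from live cells that stains DNA of dead HepG2 cells, with signal proportional to cytotoxicity. Plates were read at 0, 8, 16, 24, 32 and 40 h after compound addition.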

[2] = A CellTox Green Cytotoxicity Assay to monitor cytotoxicity in HepG2 cells - 32 hour (AID 1224883); also: nearly all actives have a fitted effect of over 50% in size; also: potency is read from the fitted curve at half-maximal effect
Summary of the method: as §1

[3] = A CellTox Green Cytotoxicity Assay to monitor cytotoxicity in HEK293 cells - 8 hour (AID 1224884); also: nearly all actives have a fitted effect of over 35% in size; also: potency is read from the fitted curve at half-maximal effect
Summary of the method: (§2)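 Nonlytic real-time cytotoxicity: HEK293 + CellTox Green reagent plated, 5 h preincubation, pintool compound addition (23 nL in DMSO), 37 C for 40 h, fluorescence measured at successive time points.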

[4] = qHTS RealTime-Glo MT Cell Viability Assay in HepG2 cells - 16 hour (AID 1224885); also: nearly all actives have a fitted effect of over 50% in size
Summary of the method: (§3)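 HepG2 suspension premixed with RealTime-Glo reagents is plated at 600 cells per well and left 5 h at 37 C/5% CO2. Compounds in DMSO then go in, and bioluminescence reflecting viable cell number is recorded over 40 h.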

[5] = qHTS RealTime-Glo MT Cell Viability Assay in HEK293 cells - 24 hour (AID 1224886); also: nearly all actives have a fitted effect of over 50% in size; also: potency is read from the fitted curve at half-maximal effect
Summary of the method: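 Reads taken at 0, 8, 16, 24, 32 and 40 h from the same wells. HEK293 cells (600/well) carried RealTime-Glo reagents from seeding, with compound added after a 5 h settle at 37 C.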

[6] = qHTS RealTime-Glo MT Cell Viability Assay in HEK293 cells - 8 hour (AID 1224887); also: top concentration of the series differs between compounds; nearly all actives have a fitted effect of over 50% in size
Summary of the method: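 Cells were seeded together with NanoLuc luciferase and a prosubstrate that viable cells reduce to a luciferase substrate. After a 5 h incubation at 37 C/5% CO2, compounds were added and luminescence was measured repeatedly during 40 h of treatment.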

[7] = A CellTox Green Cytotoxicity Assay to monitor cytotoxicity in HEK293 cells - 16 hour (AID 1224888); also: nearly all actives have a fitted effect of over 35% in size
Summary of the method: as §2

[8] = qHTS RealTime-Glo MT Cell Viability Assay in HepG2 cells - 0 hour (AID 1224889); also: nearly all actives have a fitted effect of over 50% in size
Summary of the method: as §3

[9] = A CellTox Green Cytotoxicity Assay to monitor cytotoxicity in HepG2 cells - 8 hour (AID 1224890); also: nearly all actives have a fitted effect of over 45% in size; also: potency is read from the fitted curve at half-maximal effect
Summary of the method: as §1

[10] = qHTS assay to identify small molecule antagonists of the estrogen receptor alpha (ER-alpha) signaling pathway using the BG1 cell line in the presence of 0.1 nM 17-beta-estradiol - cell viability counter screen (AID 1259241); also: nearly all actives have a fitted effect of over 40% in size
Summary of the method: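 CellTiter-Fluor read (30 min, 37C) on ER-alpha/ERE-luc VM7Luc4E2 cells; 22 hr compound treatment; agonist 0.1 nM E2 final; same-well multiplex.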

[11] = qHTS assay to identify small molecule antagonists of the androgen receptor (AR) signaling pathway using the MDA cell line in the presence of 0.5 nM R1881 - cell viability counter screen (AID 1259242); also: nearly all actives have a fitted effect of over 45% in size
Summary of the method: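 Counter screen for cytotoxicity run in the same wells as the AR antagonist reporter screen: MDA-kb2 cells were treated 16 hr with test compounds and 0.5 nM R1881, then live-cell protease activity was measured by fluorescence.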

[12] = qHTS assay to identify small molecule phospholipidosis (PLD) inducers (AID 1259344; active = well fitted curve in the direction sought with a large enough effect; an effect the other way counts as inactive or inconclusive)
Summary of the method: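 HepG2 cells on collagen I, attached 4 h at 37 C, were co-treated with compound and LipidTOX Red dye for 24 h at 37 C, then fixed with paraformaldehyde plus Hoechst 33342 and imaged by high-content microscopy for phospholipid accumulation.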

[13] = qHTS assay to identify small molecule HDAC inhibitors (AID 1259364); also: nearly all actives have a fitted effect of over 45% in size; also: potency is read from the fitted curve at half-maximal effect
Summary of the method: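 Luminescence from a cell-permeant luminogenic class I/II HDAC substrate reports endogenous deacetylase activity in intact HCT-116 cells treated with compounds for 2 h.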

[14] = qHTS assay to identify small molecule agonists of the sonic hedgehog signaling (Shh) pathway - cell viability counter screen (AID 1259366); also: nearly all actives have a fitted effect of over 50% in size; also: potency is read from the fitted curve at half-maximal effect
Summary of the method: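 Fluorescence from CellTiter-Fluor reports live cells in this counter screen. NIH/3T3-derived Gli1-Luc reporter cells receive test compounds for 24hr at 37C; reagent goes in at 23hr.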

[15] = qHTS assay to identify small molecule antagonists of the sonic hedgehog signaling (Shh) pathway - cell viability counter screen (AID 1259367); also: nearly all actives have a fitted effect of over 55% in size; also: potency is read from the fitted curve at half-maximal effect
Summary of the method: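 NIH/3T3-derived Gli1-Luc reporter cells (2,000 per well) rested 4 hr at 37 C, then received DMSO compounds plus conditioned medium. After 23 hr of treatment, CellTiter-Fluor was added for 1 hr at 37C and fluorescence read.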

[16] = qHTS assay to identify small molecule agonists of the sonic hedgehog signaling (Shh) pathway (AID 1259368; calls by dose curve; also: nearly all actives have a fitted effect of over 15% in size; also: potency is read from the fitted curve at half-maximal effect)
Summary of the method: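 3T3Gli1-Luc (NIH/3T3 clone, stable Gli1-Luc); 4 hr pre-incubation, then cpd in DMSO 24 hr, 37 C/5% CO2; luciferase reagent 30 min RT; luminescence.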

[17] = qHTS assay to identify small molecule HDAC inhibitors - cell viability counter screen (AID 1259365)
Summary of the method: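 To flag cytotoxic hits, 1,500 wild-type HCT-116 cells per well, plated the day before, receive test compounds for 2hr at 37 C before CellTiter-Glo reagent and a luminescence read.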

[18] = qHTS assay to identify small molecule antagonists of the sonic hedgehog signaling (Shh) pathway (AID 1259369; calls by dose curve; also: nearly all actives have a fitted effect of over 45% in size; also: potency is read from the fitted curve at half-maximal effect)
Summary of the method: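 3T3Gli1-Luc, conditioned-medium-stimulated, 24hr cpd, 37C/5% CO2; Gli1-driven firefly Luc luminescence after 30min RT with luciferase reagent. Cells plated 4hr before cpd.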

[19] = biological target: Estrogen receptor (Homo sapiens) (UniProt P03372); test: qHTS assay to identify small molecule antagonists of the estrogen receptor alpha (ER-alpha) signaling pathway using the BG1 cell line in the presence of 0.1 nM 17-beta-estradiol (AID 1259244); also: nearly all actives have a fitted effect of over 50% in size
Summary of the method: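 Cells: VM7Luc4E2, endogenous ER-alpha, 4x ERE-luc stable. Pre-culture 5 d, phenol red-free, charcoal-stripped FBS. Plated 24 h, compound + E2 0.1 nM final, 22 h 37C/5% CO2. Readout ONE-Glo luminescence.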

Measured: Potency

Sequence of Estrogen receptor (Homo sapiens) (P03372 whole entry, looked up): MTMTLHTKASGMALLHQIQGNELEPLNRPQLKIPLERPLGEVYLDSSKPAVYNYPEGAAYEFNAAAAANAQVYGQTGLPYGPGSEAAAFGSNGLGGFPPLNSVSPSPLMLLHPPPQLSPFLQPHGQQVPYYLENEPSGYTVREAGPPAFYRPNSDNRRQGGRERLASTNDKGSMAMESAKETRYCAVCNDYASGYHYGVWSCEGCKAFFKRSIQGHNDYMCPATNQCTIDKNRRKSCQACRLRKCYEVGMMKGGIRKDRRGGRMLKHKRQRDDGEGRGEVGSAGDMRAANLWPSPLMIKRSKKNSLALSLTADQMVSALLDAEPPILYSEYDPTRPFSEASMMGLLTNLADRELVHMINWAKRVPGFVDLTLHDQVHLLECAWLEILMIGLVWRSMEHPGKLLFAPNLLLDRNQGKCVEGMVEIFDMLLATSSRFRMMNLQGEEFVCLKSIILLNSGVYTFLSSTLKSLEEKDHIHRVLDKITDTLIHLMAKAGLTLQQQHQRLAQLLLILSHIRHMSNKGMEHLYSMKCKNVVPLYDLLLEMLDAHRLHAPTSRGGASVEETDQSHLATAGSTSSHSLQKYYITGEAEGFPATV

Cc1ccc(S(=O)(=O)NC(=O)NC2CCCC2)cc1
inactive: [1] | [2] | [3] | [4] | [5] | [6] | [7] | [8] | [9] | [10] | [11] | [12] | [13] | [14] | [15] | [16]

Cc1c(Nc2ncccc2C(=O)O)cccc1C(F)(F)F
inactive: [1] | [2] | [3] | [4] | [5] | [6] | [7] | [8] | [9] | [10] | [11] | [12] | [17] | [14] | [15] | [16] | [18]

C1CCN(CN2CCCCC2)CC1
inactive: [1] | [2] | [3] | [4] | [5] | [6] | [7] | [8] | [9] | [10] | [11] | [19] | [13] | [14] | [15] | [16] | [18]

C=C(C)C(=O)OCCCCCCCCCCOC(=O)C(=C)C
inactive: [1] | [2] | [3] | [4] | [5] | [6] | [7] | [8] | [9] | [10] | [11] | [13] | [17] | [14] | [15] | [16] | [18]

O=[N+]([O-])c1ccc(Cl)cc1Cl
inactive: [1] | [2] | [3] | [4] | [5] | [6] | [7] | [8] | [9] | [10] | [11] | [13] | [17] | [14] | [15] | [16] | [18]

C[C@@H](O)[C@H]1C(=O)N2C(C(=O)O)=C(S[C@@H]3CN[C@H](CNS(N)(=O)=O)C3)[C@H](C)[C@H]12
inactive: [1] | [2] | [3] | [4] | [5] | [6] | [8] | [9] | [10] | [11] | [19] | [12] | [13] | [14] | [15] | [16] | [18]

Nc1ccccc1Nc1ccccc1
active: [14] 68.8 µM | [15] 54.6 µM | [18] 2.74 µM
inactive: [1] | [2] | [3] | [4] | [5] | [7] | [8] | [9] | [10] | [11] | [13] | [17]

CC(C)=CCCC(C)C=O (configuration not stated)
inactive: [1] | [2] | [3] | [4] | [5] | [6] | [9] | [10] | [11] | [19] | [13] | [17] | [14] | [15] | [16] | [18]

CCCCCCCCCC(C)C=O (configuration not stated)
active: [1] 24.5 µM | [2] 21.9 µM | [3] 24.5 µM | [9] 24.5 µM
inactive: [4] | [5] | [6] | [8] | [10] | [11] | [13] | [17] | [14] | [15] | [18]

CCCCCCCCCCCCSC#N
inactive: [1] | [2] | [3] | [4] | [5] | [6] | [8] | [9] | [10] | [11] | [19] | [13] | [17] | [14] | [15] | [16] | [18]

NC(=O)c1ccccc1C(N)=O
active: [1] 49.2 µM | [2] 55.2 µM | [3] 49.2 µM | [5] 34.8 µM | [9] 49.2 µM
inactive: [4] | [8] | [11] | [19] | [13] | [14] | [15] | [16] | [18]

CCN(CC)CC(=O)OCC(=O)[C@@]1(O)CC[C@H]2[C@@H]3CCC4=CC(=O)CC[C@]4(C)[C@H]3[C@@H](O)C[C@@]21C
inactive: [1] | [2] | [3] | [4] | [5] | [6] | [9] | [11] | [19] | [13] | [17] | [14] | [15] | [16]

CC1(C)CC(O)CC(C)(C)N1[O]
inactive: [1] | [2] | [3] | [4] | [5] | [6] | [8] | [9] | [10] | [11] | [19] | [13] | [17] | [14] | [15] | [16] | [18]

Nc1ccc(F)cc1F
inactive: [1] | [2] | [3] | [4] | [5] | [6] | [8] | [9] | [10] | [11] | [19] | [13] | [17] | [14] | [15] | [16] | [18]

CCc1ccc2c(c1)C(=O)c1ccccc1C2=O
inactive: [1] | [2] | [3] | [4] | [5] | [6] | [8] | [9] | [11] | [19] | [17] | [14] | [15] | [18]
active: [13] 0.77 µM | [16] 6.86 µM
